In all, about 300,000 compounds went through this assay and about 4,000 (1.3%) were called active.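 The calls were made as follows: active = mean replicate score, as percent of positive control median, at least 50; inconclusive = mean below 50 but one replicate at or above 50; inactive = mean and every replicate below 50.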 Only a selection was taken, and actives are over-represented in it overall.
Assay: S. pyogenes SKKanGAS growth inhibitors in kanamycin, primary screen, streptokinase expression inhibitor project, SKKanGAS strain, BacTiter-Glo luminescence (AID 1662);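 also: strain carries kanamycin resistance gene driven by streptokinase promoter and grows in 40 µg/ml kanamycin; loss of luminescence reflects streptokinase promoter inhibition or plain growth inhibition; 0% = median of DMSO wells and 100% = positive control at its reference dose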
Conditions: 6 h, at 7.5 µM, hits give high values

inhibition, inactive:
CCOC(=O)c1ccccc1NS(=O)(=O)c1c(C)nc2sccn2c1=O -2.29%
CCOc1ccc(NC(=O)NNC(=O)c2ccc(Cl)cc2Cl)cc1 -4.81%
Cc1onc(-c2ccccc2)c1C(=O)NNC(=S)NC(=O)c1ccc(F)cc1 7.91%
Clc1nc(NC2CCCC2)nc(N2CCOCC2)n1 3.5%
Cc1ccccc1NC(=S)NNC(=O)c1cccc(Br)c1 -4.92%
COc1cc(NC(=O)c2cccs2)ccc1NC(=O)c1ccccc1Cl 3.93%
CN1CCN(c2ccc(S(=O)(=O)Nc3ccccc3)cc2[N+](=O)[O-])CC1 -10.6%
CC(C)(C)N1C(=O)[C@H]2[C@@H](c3ccc(Br)cc3)N3C(=O)N(c4cccc(Cl)c4)C(=O)[C@@]3(C)[C@H]2C1=O -0.18%
Cc1cc2c(c(=O)n1C)C(C(C)C)C(C#N)=C(N)O2 (centres undefined) -0.711%
CN(c1ccccc1)S(=O)(=O)c1cc(C(=O)OCC(=O)N2CCN(C(=O)c3ccco3)CC2)ccc1Cl -0.977%
CCc1nnc(NC(=O)c2sc3nc(C)cc(COC)c3c2N)s1 8.09%
CC[N+]1(CC)CC2=Cc3ccccc3CC2C1 (centres undefined) 5.88%
N#CC1(NC(=O)COC(=O)Cc2n[nH]c(=O)c3ccccc23)CCCCC1 -3.3%
CCN1CCN(C(c2cccnc2)c2cc(Cl)c3cccnc3c2O)CC1 (centres undefined) 28.1%
COc1cccc(OC)c1C(=O)NC(=S)Nc1ccc(N2CCOCC2)c(Cl)c1 4.82%
NNc1nc2c(Cl)cccc2s1 -7.59%
Cc1ccc(C(=O)Nc2nc(N)n(-c3ccccc3)n2)cc1 5.73%
O=C(N/N=C/c1cc(Br)c(O)c([N+](=O)[O-])c1)C(O)(c1ccccc1)c1ccccc1 4.7%
Cc1cccc([C@@H]2[C@@H]3C(=O)N(C)C(=O)[C@@H]3[C@@H]3C(=O)Nc4ccccc4C(=O)N23)c1 1.01%
COc1ccc(Oc2cn[nH]c2-c2ccc(OC)cc2O)cc1 13.6%
OC(CNCCc1ccc(Cl)cc1Cl)COc1ccccc1 (centres undefined) 8.35%
COc1cc(/C=N\Nc2nc(-c3cccs3)c(NC(C)=O)s2)ccc1O 1.83%
C/C(=N\Nc1nncc2ccccc12)c1ccc(Cl)c([N+](=O)[O-])c1 -1.2%
CSCCC(NC(=O)COc1ccccc1)C(=O)OCC(=O)c1cc2ccccc2o1 (centres undefined) -0.0582%
COc1ccc(-c2cc(-c3ccc(N)cc3)nc(N)c2C#N)cc1OC 9.35%
COc1ccccc1N1CCN(C(=O)CCS(=O)(=O)c2ccc3c(c2)NC(=O)C(C)S3)CC1 (centres undefined) -2.2%
CCOc1[nH]n(-c2ccc(Cl)cc2)c(=O)c1C=Nc1ccc(O)cc1 2.84%
Cc1cccc(-n2nc3c(c2NC(=O)c2cc4ccccc4o2)CS(=O)(=O)C3)c1 1.09%
O=c1c(-c2ccccc2)coc2cc(O)ccc12 0.922%
O=c1c([N+](=O)[O-])cc(C(F)(F)F)cn1Cc1cccc(Cl)c1 -8.03%
CN(C)c1ccc(-n2cccc2/C=N/n2cnnc2)cc1 0.00128%
CC(OC(=O)c1ccc2noc(-c3ccccc3)c2c1)C(N)=O (centres undefined) 6.64%
CN(C)/N=C/c1cc(Cl)cc([N+](=O)[O-])c1O 0.131%
O=[N+]([O-])c1ccc(S(=O)(=O)Nc2cccc(-c3ccc(N4CCCC4)nn3)c2)cc1 0.0506%
CCCCCn1c(SCCC(C)C)nc2c1c(=O)[nH]c(=O)n2C 26.4%
Clc1c(OCCCn2ccnc2)ccc2ccccc12 5.1%
COC(=O)c1cc(-c2cccs2)nc2ccccc12 -7.36%
O=C(c1ccc(F)cc1)C1CCN(Cc2cn[nH]c2-c2ccccc2)CC1 -0.535%
Cc1cccc(N2CCN(C(=O)c3cnn4c(C(F)F)cc(-c5ccccc5)nc34)CC2)c1C 38.6%
Cc1[nH]n(-c2ccccc2)c(=O)c1CCOC(=O)c1ccc(C(F)(F)F)cc1 3.86%
CCCN(CCC)c1c([N+](=O)[O-])c(=O)oc2ccccc12 -5.31%
O=C(O)c1ccc(NS(=O)(=O)c2ccc3c(c2)C(=O)c2cc(S(=O)(=O)Nc4ccc(C(=O)O)cc4)ccc2-3)cc1 7.11%
Cc1cc(C)cc(OCC(=O)Nc2cc(NC(=O)COc3cc(C)cc(C)c3)cc(C(=O)O)c2)c1 26%
c1ccc(-c2nc(NCc3ccco3)c3ccccc3n2)cc1 -7.68%
COc1ccc(S(=O)(=O)N2CCCCC2)cc1NC(=O)C1CC(=O)N(c2ccc3c(c2)OCCO3)C1 (centres undefined) 14.5%
COc1ccc(NC(=O)CS(=O)(=O)c2ccccc2)cc1 -4.25%
COc1cc(N/C=C2\CC(=O)NC(C)=C2C#N)cc(OC)c1OC -0.282%
C=CCNC(=S)NNC(=O)c1cc(Cl)ccc1OC 3.23%
C/[N+]([O-])=C\c1ccc([N+](=O)[O-])o1 1.43%
COc1ccc(/C=N/Nc2cc(N3CCOCC3)nc(C)n2)c(OC)c1 14.3%
CCOc1cc(N2CCOCC2)c(OCC)cc1NC(=O)c1cc(C)nc2ccccc12 6.5%
Cc1cccc(NC(=S)NCCN(C2CCCCC2)C2CCCC2)c1 -5.79%
Cc1cccc(OCC(=O)NC2CC(C)(C)NC(C)(C)C2)c1 1.54%
C/C(=N\NC(=O)c1ccoc1C)c1ccccc1O 4.94%
COc1ccc(CCNC(=O)COC(=O)Cc2cc(OC)c(OC)c(OC)c2)cc1 1.27%
CCOC(=O)N/N=C/c1cn(Cc2ccccc2Cl)c2ccccc12 6.39%
Cc1nnc(SCC(=O)NC2CCCC2)s1 -0.971%
CC1Cc2cc(/C(O)=C3\C(=O)C(=O)N(Cc4cccnc4)C3c3ccccc3F)ccc2O1 (centres undefined) 12.9%
CCc1ccc(Oc2nc([N+](=O)[O-])nn2C)cc1 2.57%
CSc1nc2ccc(NC(=O)c3c(F)cccc3F)cc2s1 -1.79%
O=C(Nc1cccc(Cl)c1)c1cncn1-c1ccc(F)cc1 -0.257%
COc1cc(C(=O)OC(C)C(=O)NCC2CCCCC2)cc(NC(=O)c2ccco2)c1OC (centres undefined) -4.57%
N=c1c2c(-c3ccccc3)c(-c3ccccc3)n(Cc3ccccc3)c2ncn1CCCO -1.98%
COc1ccc(N=Nc2ccc(O)c(P(=O)(c3ccccc3)c3ccccc3)c2)cc1 41.2%
O=C(CCn1c(=O)[nH]c2ccccc2c1=O)NCCCN1CCN(c2cccc(Cl)c2)CC1 2.26%
CN1C(=O)C2(OCCCO2)c2cc(Cl)ccc21 -1.28%
CN(c1cccc(NC(=O)Nc2ccc(Cl)cc2)c1)S(C)(=O)=O -13.9%
CN(C)CCNc1ccc(-c2n[nH]c(=O)c3ccccc23)cc1[N+](=O)[O-] -10.2%
O=C(CSc1nc2ccccc2c(=O)[nH]1)Nc1nc(-c2ccc(Br)cc2)cs1 4.78%
O=C(NCCc1ccccn1)c1cc(-c2ccc(Cl)cc2)nc2ccccc12 1.78%
O=C(N/N=C/c1ccc([N+](=O)[O-])o1)c1cccc(S(=O)(=O)N2CCOCC2)c1 5.79%
CCNC(=O)c1cnn(-c2ccccc2)c1-c1ccccc1 -2.93%

inhibition, active:
COc1c(N2CCN(C(=S)Nc3ccccc3F)C(C)C2)c(F)cc2c(=O)c(C(=O)O)cn(C3CC3)c12 (centres undefined) 104%
COc1ccccc1NC(=O)CSc1nc2sc(C)c(C)c2c(=O)n1Cc1ccco1 52.6%
O=C(CSc1nc(Nc2ccccc2)nc(N2CCOCC2)n1)Nc1cc(Cl)ccc1O 78.3%
COc1ccccc1/C=N\Nc1cc(C)nc(-n2nc(C)cc2C)n1 101%
CC1CCCCN1S(=O)(=O)c1ccc(C(=O)Nc2nnc(-c3cccs3)o2)cc1 (centres undefined) 99.8%
COc1ccccc1OCC(=O)Nc1c2c(nn1-c1ccc(F)cc1)CS(=O)(=O)C2 74.3%
Cc1cccc(C(=O)NC(=S)N(C)C2CCCCC2)c1 55.3%
FC(F)(F)c1cc(-c2ccco2)nc(NCc2ccc(Cl)cc2)n1 65.4%
O=C(N/N=C/c1ccccc1O)C1CCCC1 73.1%
O=[N+]([O-])c1cc(S(=O)(=O)Nc2cccc(Cl)c2)ccc1N=Nc1c(O)[nH]c2ccccc12 59.8%
Oc1c(Cl)cc(Cl)c(Cl)c1Cc1c(O)c(Cl)cc(Cl)c1Cl 109%
O=c1c2cc(Br)ccc2nc(-c2cccc(Cl)c2)n1O 78.4%
CCOc1cc(N2CCOCC2)c(OCC)cc1NC(=O)C1=NN(c2cccc(C)c2)C(=O)CC1 54%
O=C(Nc1ccc(Cl)c(Cl)c1)N1CC=C(c2ccccc2)CC1 58.4%
Cc1ccc(OCCCCc2c(C)n[nH]c2C)cc1 87.2%
CC1CCN(c2ccc(-c3ccc(NC(=O)c4ccco4)cc3)nn2)CC1 70%
CC1(C)C=C2[C@H]3CC[C@@H]4[C@@]5(C)CCC(=O)C(C)(C)[C@@H]5CC[C@@]4(C)[C@]3(C)CC[C@@]2(C(=O)O)CC1 96.7%

From PubChem BioAssay AID1662 (Broad Institute, 2009)
